Screening data as filed in PubChem BioAssay.
Shown are actives, neighbours in structure and some others; about 9.3% of the full set was active somewhere.
SMN2 splice up: increases expression of the SMN2 splice variant; HEK293 SMN2-luciferase splicing reporter, luminescence, 30-36 h; Potency, µM (titrated, usually from 46.1 µM), hits mostly activators; 210,000 compounds, 2.8% hits; note: nearly all actives have a fitted effect of over 55% in size
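HEK293 cells carry an SMN2 minigene-luciferase reporter in which exon 7 inclusion puts luciferase in frame. Cells were seeded at 2000 cells/well, attached for 10-12 hours, then exposed to compounds for 30-36 hours at 37C before ONE-Glo luminescence.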
Rab9 promoter act: Rab9 promoter activation; Huh7 Rab9 promoter-luciferase reporter, luminescence, 24 h; Potency, µM (highest dose often 9.22 µM), usual class: activators; 320,000 compounds, 2.8% hits; note: nearly all actives have a fitted effect of over 60% in size
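Cell-based reporter: Huh7 stable for Rab9 promoter-driven luciferase, plated in reduced-serum medium with 10% FBS at 1500 cells/well, compound-treated 24 h at 37 °C, luminescence read after 10 min reagent.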
NPC1 prom act: NPC1 promoter activation; Huh7 NPC1 promoter luciferase reporter, 24 h; Potency, µM (titrated, usually from 9.22 µM), actives largely listed as activators; AID 485313; 320,000 compounds, 2.4% hits; note: nearly all actives have a fitted effect of over 60% in size
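Compounds in DMSO were transferred onto Huh7 NPC1-luciferase reporter cells pre-incubated 2 h; after 24 h at 37 °C, Amplite reagent was dispensed and luminescence recorded 10 min later.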
ELG1 genotox: induces genotoxicity in HEK293T cells with luciferase-tagged ELG1; AID 504466; 330,000 compounds, 1.3% hits; HEK293T ELG1-luciferase reporter, luminescence, 16 h; Potency, µM (series often up to 46 µM), actives largely listed as activators; note: nearly all actives have a fitted effect of over 60% in size
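Step 1: seed 2,000 HEK293T ELG1-luciferase cells per well. Step 2: add compound or DMSO, incubate 16 hr at 37 °C. Step 3: ONE-Glo, 30 min at room temperature, read luminescence.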
ELG1 DNA repair: ELG1-dependent DNA repair inhibition; HEK293T ELG1-luciferase reporter, luminescence, 16 h; DNA damage induced by 5-fluorouridine; Potency, µM (doses to about 46.1 µM), actives largely listed as inhibitors; 330,000 compounds, 2.3% hits; AID 504467; note: nearly all actives have a fitted effect of over 55% in size
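Reporter activity after DNA damage by 5-fluorouridine is monitored. Compound-treated cells incubate 16 hr at 37 °C, then ONE-Glo is added for 30 min before luminescence reading.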
FLuc modulator: firefly luciferase modulation, counter-screen for miR-21 project; P08659; purified FLuc, Km substrates, luminescence inhibition; Potency, µM (doses to about 57.5 µM), usual class: inhibitors; 360,000 compounds, 6.9% hits; AID 588342; note: nearly all actives have a fitted effect of over 55% in size
Target sequence (P08659 whole entry, looked up): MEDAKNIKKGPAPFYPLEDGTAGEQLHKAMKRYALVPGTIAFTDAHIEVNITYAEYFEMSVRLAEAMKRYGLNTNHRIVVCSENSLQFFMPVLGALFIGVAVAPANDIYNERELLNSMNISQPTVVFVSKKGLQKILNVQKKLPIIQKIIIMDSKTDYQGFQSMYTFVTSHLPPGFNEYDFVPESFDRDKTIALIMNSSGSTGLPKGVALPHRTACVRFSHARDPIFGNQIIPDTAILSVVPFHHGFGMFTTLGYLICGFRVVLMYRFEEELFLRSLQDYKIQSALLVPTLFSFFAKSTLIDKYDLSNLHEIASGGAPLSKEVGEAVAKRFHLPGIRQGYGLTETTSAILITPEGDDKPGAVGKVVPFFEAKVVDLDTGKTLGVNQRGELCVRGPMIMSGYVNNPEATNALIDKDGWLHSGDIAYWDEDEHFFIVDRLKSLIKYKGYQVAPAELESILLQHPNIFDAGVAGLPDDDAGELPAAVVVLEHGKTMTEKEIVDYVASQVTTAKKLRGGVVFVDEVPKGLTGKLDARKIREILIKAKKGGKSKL
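Purified P. pyralis luciferase (10nM final) with 10uM D-luciferin and 10uM ATP (Km levels) in 50mM Tris acetate pH 7.5, 10mM Mg acetate, 0.01% Tween-20, 0.05% BSA; qHTS 6-point titration, ~60 µM downward; luminescence read.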
Hits are given with their value; n = inactive; u = inconclusive; x = no result given; [ ] = remark or other dose. Calls come from the whole dose curve; as a rule, active = well fitted curve in the direction sought with a large enough effect; inconclusive = small, poorly fitted or top-dose-only effect, or another doubt; inactive = no such curve, though single readings can be large; an effect the other way counts as inactive or inconclusive.

SMILES	SMN2 splice up	Rab9 promoter act	NPC1 prom act	ELG1 genotox	ELG1 DNA repair	FLuc modulator
CCN(CC)S(=O)(=O)c1ccc(C(=O)Nc2cc(C)on2)cc1	x	n	n	n	n	n
O=C(NCCOc1ccccc1)c1ccccc1NC(=O)C1CCCO1 (configuration not stated)	11.2µM	2.24µM	3.98µM	n	u	u
Cc1cccc(N2CCN(C(=O)CCC(=O)N3Cc4ccccc4Oc4ncccc43)CC2)c1C	x	n	n	n	u	n
CCC(C)(C)NC(=O)C(c1ccccc1Cl)N(Cc1cccnc1)C(=O)CCC(=O)Nc1cc(C)on1 (configuration not stated)	x	n	n	n	n	n
O=C(Nc1cc(C(F)(F)F)ccc1N1CCOCC1)c1cn2ccccc2n1	n	n	n	n	n	n
Cc1csc(=N)n1-c1ccc(Cl)cc1	n	3.5µM	u	u	u	9.5µM
Cc1ccc(NC(=O)c2cc(=O)c3ccccc3o2)cc1S(=O)(=O)N1CCOCC1	x	n	n	n	23.1µM	n
O=C(N/N=C/C(Br)=C\c1ccccc1)c1ccc2nc[nH]c2c1	u	n	n	n	u	12µM
Cc1cccc(Nc2nnc(SCC(=O)NC(=O)CN3CCCC3=O)s2)c1	x	n	n	n	n	9.53µM
CN(C)S(=O)(=O)c1cccc(C(=O)Nc2ccccc2)c1	n	n	n	n	n	u
Cc1cc(NCCOCCO)n2ncc(-c3ccc(Cl)cc3)c2n1	10µM	0.89µM	1.3µM	u	u	1.3µM
CCOC(=O)c1ccc(NC(=O)c2noc3c2CCCC3)cc1	x	x	x	x	x	8.5µM
COc1cc(/C=N/Nc2ncnc3sc4c(c23)CCC4)ccc1O	n	n	n	u	u	2.4µM
CC(C)c1ccc(C2=NC(c3ccncc3)=Nc3ccc(F)cc3N2)cc1	n	x	x	x	x	n
CCOC(=O)Cc1csc(NC(=O)c2ccc(F)cc2)n1	x	n	n	n	u	u
O=C(c1cc([N+](=O)[O-])ccc1N1CCOCC1)N1CCN(S(=O)(=O)c2cc(Cl)ccc2Cl)CC1	x	n	n	n	u	n
CCCn1c(/C=C/c2ccccc2)nc2ccccc21	11µM	1.8µM	1.8µM	u	u	3µM
Cc1ccc(Cl)cc1Nc1nc(-c2sc(NC(=O)c3cccc(Cl)c3)nc2C)cs1	n	n	n	n	n	n
O=C(Cc1ccc(F)cc1)N/N=C/c1ccc(-c2ccc(Cl)c(C(=O)O)c2)o1	n	n	n	n	n	u
Cc1ccc(C(=O)Nc2cc3ccccc3oc2=O)cc1	x	u	0.71µM	u	u	0.076µM
Cn1cnnc1SCC(=O)Nc1ccc(N2CCCCC2)cc1	x	n	n	n	u	13µM
c1csc(-c2nc3c4ccccc4c4ccccc4c3[nH]2)c1	n	n	n	n	u	15µM
CCn1nc(NC(C)=O)c2cc3cccc(C)c3nc21	x	n	n	n	n	n
COc1ccc(CCNC(=O)C(=O)NCC(c2ccco2)S(=O)(=O)c2ccc(C)cc2)cc1 (configuration not stated)	x	x	x	x	x	n
CCOC(=O)c1c(C)[nH]c(C)c1S(=O)(=O)NCC(=O)N1CCN(c2ccccc2OC)CC1	x	x	x	x	x	n
SMILES	SMN2 splice up	Rab9 promoter act	NPC1 prom act	ELG1 genotox	ELG1 DNA repair	FLuc modulator
Cc1nn(CC(=O)Nc2ccc3c(c2)nc2n3CCN(C3CCCCC3)C2)c(=O)c2ccccc12	x	n	n	n	n	21µM
CCOC(=O)C1CCN(C(=O)C2CCN(S(=O)(=O)c3cc(Cl)ccc3OCC)CC2)CC1	x	n	n	n	n	n
CS/C(N)=N/N=C/c1c(O)ccc2ccccc12	x	u	n	u	u	3µM
Cc1ccc(S(=O)(=O)N2CCN(c3ccc4nnc(-c5ccccc5)n4n3)CC2)cc1	n	n	n	n	n	n
O=C(Nc1sc(-c2ccccc2)cc1C(=O)O)c1ccccc1	x	2.82µM	3.16µM	n	u	u
COc1ccccc1-c1cc(C(=O)N/N=C/c2ccc(C)s2)c2ccccc2n1	u	n	n	n	7.31µM	u
C=C1C=C(C(F)F)n2ncc(C(=O)NCc3ccccc3Cl)c2N1	x	x	x	x	x	n
O=c1oc2c(O)cccc2cc1-c1nc2ccccc2[nH]1	x	0.79µM	0.56µM	u	u	0.67µM
CCCc1cc(C(=O)Nc2cccc(C(C)=O)c2)no1	n	u	3.2µM	u	u	u
CCCCc1nc2cc(C(=O)N3CCCCC3CC(=O)OCC)ccc2o1 (configuration not stated)	x	u	n	n	n	n
CCOC(=O)c1cccc(NC(=O)CSc2ncc3c(n2)-c2ccccc2N(C)S3(=O)=O)c1	x	x	x	x	x	n
CC1(C)Oc2ccc3ccc(=O)oc3c2CC1=O	n	x	x	x	x	x
CC(=O)c1ccc(-n2cc(-c3ccc(C(C)(C)C)cc3)[n+]3c2SCCC3)cc1	n	n	n	n	7.3µM	n
Cc1ccc(O)c(/C=N/NC(=O)C2=NNC(c3ccccc3)(c3ccccc3)C2)c1	n	n	n	u	u	u
CC(C)C(=O)Nc1ccc(NC(=O)c2ccc([N+](=O)[O-])cc2Cl)cc1	n	n	n	n	n	n
O=C(NC1CCN(C(=O)N2c3ccccc3Sc3ccccc32)CC1)c1ccco1	n	n	n	n	23µM	n
COc1ccccc1NC(=O)C1CC(O)CN1C(=O)Oc1ccccc1 (configuration not stated)	x	n	n	n	n	n
CCCCCc1ccc(OCCOCCn2c[n+](C)c3ccccc32)c(CCCCC)c1	n	n	n	n	7.3µM	n
CCc1sc(C(=O)Nc2nc(C)cs2)cc1C	x	u	1.26µM	u	u	1.9µM
C=CCc1c(C)nc2c(-c3ccccc3)cnn2c1N1CCOCC1	x	1.6µM	2.8µM	10µM	u	2.4µM
COc1ccc(-n2ccc3ccccc32)cc1	x	n[1.84 µM]	n	n	n	24µM
Cc1ccc(C(=O)c2coc3ccc(O)cc23)cc1	x	n	u	u	u	1.1µM
C=CCN=C1NN=C(c2cc(C)n(CC=C)c2C)CS1	n	n	n	u	u	0.34µM
Cc1ccc(NC(=O)N2CCC(c3ccccc3)C2)cc1C (configuration not stated)	13µM	0.79µM	1.4µM	u	u	4.8µM
Cc1ccc(NC(=O)CSc2nccn2Cc2ccco2)c(C)c1	x	0.63µM	0.89µM	5.2µM	u	4.3µM
SMILES	SMN2 splice up	Rab9 promoter act	NPC1 prom act	ELG1 genotox	ELG1 DNA repair	FLuc modulator
O=C(c1cc(COc2ccc(F)cc2F)on1)N1CCSCC1	x	2.5µM	u	21µM	u	15µM
Cc1nnc(SCc2ccccc2Cl)c2cc3occc3n12	x	x	x	x	x	17µM
Cc1ccc2[nH]c3c(NCc4ccco4)ncnc3c2c1	n	n	n	n	u	13.5µM
O=C1NC(=Nc2ccccc2)S/C1=C\c1cccs1	x	3.2µM	3.2µM	u	u	12µM
Cc1c(N(C)S(=O)(=O)c2cc(C(=O)N3CCCC3)ccc2Cl)c(=O)n(-c2ccccc2)n1C	x	n	n	n	n	n
O=C(Nc1ccc(F)cc1)Nc1nnc(-c2ccncc2)s1	n	n	n	n	u	n
